Reference: PubChem BioAssay (NCATS)
Inconclusive results are not listed. Activity calls are given as the source filed them. Calls follow the shape of the dose curve; as a rule, active = well fitted inhibition curve with a large enough effect; inconclusive = small, poorly fitted or top-dose-only effect; inactive = no such curve, though single readings can be large or run the other way.

Each compound was assayed against Cytochrome P450 3A4 (Homo sapiens) (UniProt P08684) (assay: qHTS Assay for Inhibitors and Substrates of Cytochrome P450 3A4 (AID 884; also: nearly all actives have a fitted effect of over 50% in size)). Settings: recombinant CYP3A4, Luciferin-PPXE luminescence; series mostly up to 57.1 µM; activity change, negative = inhibition: at the top concentration.
Method: NIH Molecular Libraries Screening Centers Network [MLSCN]
NIH Chemical Genomics Center [NCGC]
The P450 gene superfamily is involved in the metabolism and clearance of xenobiotics. This assay used human CYP3A4 to measure the dealkylation of luciferin-6' phenylpiperazinylyl (Luciferin-PPXE; […]) to luciferin. The luciferin is then measured by luminescence after the addition of a luciferase detection reagent. Luciferin-PPXE concentration in the assay was equal to its KM for CYP3A4. Inhibitors and some substrates limit the production of luciferin, and decrease measured luminescence.
NCGC Assay Protocol Summary:
Two uL of enzyme and substrate mix (final concentrations: 20nM CYP3A4, 25uM Luciferin-PPXE, 200mM KPO4) were dispensed into a white, solid bottom 1536-well microtiter plate. 23nL of compound was transferred by a pin tool. The plate was incubated at RT for 10 min. Two uL of an NADPH regeneration solution (Promega supplied reagent) was dispensed and the reaction was allowed to continue for 60 min at RT. Then the reaction was stopped by reconstituted luciferin detection buffer. After another 20 min of incubation the plate was read on the ViewLux (Perkin Elmer) at 60 sec exposure and 2x2 binning. This protocol was carried out with Promega-Glo reagents and further information can be found at http://www.promega.com/tbs/tb325/tb325.pdf. Data were normalized to the to AC100 inhibition (57 uM ketoconazole).
Keywords: P450, CYP3A4, Luciferase, MLSMR, MLSCN, NIH Roadmap, qHTS, NCGC
% is scaled to controls: 0 for no effect and ±100 for the full control effect; potency is read from the fitted curve at half-maximal effect.

Cytochrome P450 3A4 (Homo sapiens), sequence (P08684 whole entry, looked up): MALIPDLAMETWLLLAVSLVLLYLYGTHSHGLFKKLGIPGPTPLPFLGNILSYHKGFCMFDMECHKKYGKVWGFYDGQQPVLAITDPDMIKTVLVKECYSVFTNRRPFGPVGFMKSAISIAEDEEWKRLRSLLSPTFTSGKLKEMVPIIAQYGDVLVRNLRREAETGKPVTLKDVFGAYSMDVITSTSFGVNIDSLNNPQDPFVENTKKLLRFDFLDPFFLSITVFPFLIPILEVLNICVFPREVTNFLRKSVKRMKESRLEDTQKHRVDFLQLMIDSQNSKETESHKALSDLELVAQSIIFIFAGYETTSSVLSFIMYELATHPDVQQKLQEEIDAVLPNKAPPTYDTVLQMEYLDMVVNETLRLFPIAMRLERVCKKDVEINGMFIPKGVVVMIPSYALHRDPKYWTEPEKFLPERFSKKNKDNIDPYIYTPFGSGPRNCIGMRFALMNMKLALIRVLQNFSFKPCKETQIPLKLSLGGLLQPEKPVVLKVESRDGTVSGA

Potency, inactive:
CC(=O)Oc1c(C)c(C)c2c(c1C)CCC(C)(CCCC(C)CCCC(C)CCCC(C)C)O2 (stereo not given)

Potency, active:
COc1ccc(CNc2ncnc3ccc(-c4ccc(N(C)C)cc4)cc23)c(OC)c1 3.98 µM
O=S(=O)(c1ccccc1)N1CCC2(CCCN(c3cccc(-c4ccccc4)c3)C2)CC1 3.98 µM
c1cncc(-c2nc(NCCN3CCOCC3)c3ccccc3n2)c1 7.94 µM
Cc1cccc(CNc2cc(-c3ccoc3)ncn2)c1 7.94 µM
c1cc(NC2CC2)nc(-c2ccoc2)n1 5.01 µM
CN(Cc1ccco1)c1ncncc1-c1ccc2c(c1)OCO2 1.26 µM
COc1ccccc1-c1ccc2ncnc(N(C)C)c2c1 5.01 µM
CN(Cc1ccco1)c1ncnc2ccc(-c3ccc4c(c3)OCO4)cc12 2.51 µM
COc1cccc(-c2ccc3ncnc(NC4CC4)c3c2)c1 2 µM
COCCNc1nc(-c2cccc(OC)c2)nc2ccccc12 5.01 µM
COc1ccc(C(=O)N2CCC[C@@]3(CCN(CC(C)C)C3)C2)cc1 7.94 µM
CN(C)c1ccc(-c2nc(NCc3cccnc3)c3ccccc3n2)cc1 2 µM
O=C(c1ccncc1)N1CCC2(CCCN(Cc3ccncc3)C2)CC1 5.01 µM
COc1ccccc1-c1ccc2ncnc(NCCN3CCOCC3)c2c1 7.94 µM
N#Cc1cccc(-c2cc(-n3ccnc3)ncn2)c1 0.398 µM
COc1ccc(C(=O)N2CCC[C@@]3(CCN(C(=O)Nc4cccc(C#N)c4)C3)C2)cc1 7.94 µM
COc1ccc2[nH]cc(CCNc3nc(-c4ccc(N(C)C)cc4)nc4ccccc34)c2c1 2.51 µM
CNc1nc(-c2cccnc2)nc2ccccc12 6.31 µM
CN(C)c1nc(-c2cccnc2)nc2ccccc12 7.94 µM
Cc1cnc(CNc2ncncc2-c2ccc(N(C)C)cc2)cn1 2 µM
FC(F)(F)c1ccccc1-c1cncnc1Nc1ccccc1 0.501 µM
c1ccc2c(Nc3ccncc3)nc(-c3ccc4c(c3)OCO4)nc2c1 0.501 µM
c1ccc(Nc2ncncc2-c2ccoc2)cc1 2 µM
COc1cccc(Cn2c(=O)c(-c3ccccc3)nc3cnc(N(C)C)nc32)c1 6.31 µM
O=C(CCCc1ccc(-c2ccccc2F)cc1)Nc1ccc(O)cc1 31.6 µM
CN(Cc1ccco1)c1ncncc1-c1cccc(NS(C)(=O)=O)c1 0.794 µM
COc1ccc(CNc2ncncc2-c2cccc(C#N)c2)c(OC)c1 0.316 µM
COc1ccc2[nH]cc(CCNc3ccnc(-c4ccc5c(c4)OCO5)n3)c2c1 2.51 µM
COc1ccc2[nH]cc(CCNc3ccnc(-c4ccccc4Cl)n3)c2c1 2 µM
N#Cc1ccc(CN2CC[C@@]3(CCCN(C(=O)c4cc(C(F)(F)F)cc(C(F)(F)F)c4)C3)C2)cc1 5.01 µM
O=c1c(-c2cccs2)nc2cnc(N3CCNCC3)nc2n1C1CC1 6.31 µM
c1ccc(C(c2ccccc2)N2CCCC3(CCNCC3)C2)cc1 1.26 µM

Activity change, negative = inhibition, inactive:
COCC(=O)N1CCC2(CC1)CN(Cc1nccs1)C2 -43.9%
O=c1c(-c2ccc(Cl)cc2)nc2cnc(N3CCOCC3)nc2n1Cc1ccc(F)cc1 42.9%
N[C@H](C(=O)O)C(O)C(O)C(O)CO (stereo not given in full) -5.64%
CC(C)=CCC/C(C)=C/CC/C(C)=C/CC/C(C)=C/CC/C(C)=C/CC/C(C)=C/CC/C(C)=C/CC/C(C)=C/CC/C(C)=C/CO -12.2%
CCNc1ncc2nc(-c3ccc(Cl)cc3)c(=O)n(Cc3ccc(F)cc3)c2n1 49.1%
N#Cc1cccc(NC(=O)N2CC3(CCN(C(=O)c4cnccn4)CC3)C2)c1 14.3%
Cn1cccc1C(=O)N1CCC2(CC1)CN(c1cccc(-c3ccccc3)c1)C2 30%
